# Bioassay records as filed in PubChem BioAssay.
# HepG2 tox – counter-screen for TGF-b inhibitors: cytotoxicity in HepG2 cells. HepG2 CAGA-GFP viability, ATP luminescence, 18 h. Potency, µM (highest dose often 46.1 µM), for the others: top-dose activity change, negative = cytotoxicity, most hits filed as cytotoxic. actives 0.76% (n = 410,000). AID 588856
#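 CellTiter-Glo luminescence gave cytotoxicity after 18 hours at 37 degrees C. The cells were HepG2 CAGA-GFP in 1% FBS DMEM, stimulated with 500 pg/mL TGF-beta after compound addition. %Activity was normalised to no-cell wells (complete cell-killing) and DMSO (no toxicity), and curves were fitted and classified.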
# RORg inh – ROR gamma (mouse) transcription inhibition | Potency, µM (top dose mostly 53.6 µM), inactives show top-dose activity change, negative = inhibition, actives largely listed as inhibitors | actives 5.4% (n = 310,000) | Drosophila S2 Gal4-RORgamma UAS-luciferase reporter, 20 h | AID 2551; also: % is scaled to controls: 0 for no effect and ±100 for the full control effect; nearly all actives have a fitted effect of over 60% in size
# Target sequence (P51450 whole entry, looked up, the tested form may be a part): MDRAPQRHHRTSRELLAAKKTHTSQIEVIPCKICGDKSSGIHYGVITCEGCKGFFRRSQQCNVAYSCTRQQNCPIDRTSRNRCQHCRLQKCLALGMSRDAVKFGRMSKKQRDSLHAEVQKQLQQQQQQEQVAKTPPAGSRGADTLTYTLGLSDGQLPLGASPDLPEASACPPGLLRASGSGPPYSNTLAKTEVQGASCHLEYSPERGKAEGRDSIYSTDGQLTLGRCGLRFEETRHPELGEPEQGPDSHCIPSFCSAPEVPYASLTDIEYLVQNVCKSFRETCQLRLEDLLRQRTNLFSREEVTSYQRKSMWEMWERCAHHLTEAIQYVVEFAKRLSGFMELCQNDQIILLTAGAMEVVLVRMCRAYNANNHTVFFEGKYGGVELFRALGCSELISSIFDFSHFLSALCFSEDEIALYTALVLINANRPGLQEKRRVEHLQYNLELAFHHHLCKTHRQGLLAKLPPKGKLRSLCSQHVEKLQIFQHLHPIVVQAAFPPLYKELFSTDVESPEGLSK
#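 Drosophila Schneider cells stably carrying a metallothionein-driven Gal4 DBD–ROR gamma fusion and a UAS-Photinus luciferase reporter were exposed to compound for 1 hr, then induced with copper sulfate (700 uM final) for 20 hr at ambient temperature before luminescence reading.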
# TGFb inhibitor – TGF-b pathway inhibition. HepG2 CAGA-GFP TGF-b/SMAD3 reporter, GFP fluorescence, 18 h; TGF-beta stimulated, 500 pg/mL final. Potency, µM (highest dose often 46.1 µM), inactives show top-dose activity, negative = inhibition, usual class: inhibitors. actives 1.2% (n = 410,000). AID 588855; also: % is scaled to controls: 0 for no effect and ±100 for the full control effect; nearly all actives have a fitted effect of over 65% in size
#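 First, reporter cells (HEPG2 CAGA-GFP) rested 2 h at 37 degrees C. Next, compounds were pinned in and TGF-beta added to 500 pg/mL final. After 18 h, GFP was imaged per cell and summed per well.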
# VP16 counter – inhibits Gal4-VP16 luciferase reporter, ROR gamma counter-screen; Drosophila S2 Gal4-VP16 UAS-luciferase, luminescence, 20 h; Potency, µM (series often up to 53.6 µM), for the others: top-dose activity, negative = inhibition, hits mostly inhibitors; actives 3.5% (n = 310,000);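 also: Gal4-VP16 expression switched on by copper sulfate through the metallothionein promoter; % is scaled to controls: 0 for no effect and ±100 for the full control effect; nearly all actives have a fitted effect of over 50% in size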
# ATXN2 expr inh – inhibitors of ATXN2 expression. HEK-293 ATXN2-luciferase reporter, luminescence, 24 h. Potency, µM (highest dose often 57 µM), for the others: top-dose activity change, negative = inhibition, hits mostly inhibitors. actives 0.72% (n = 360,000). AID 1745845; also: % is scaled to controls: 0 for no effect and ±100 for the full control effect; nearly all actives have a fitted effect of over 55% in size
#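 ATXN2-luciferase reporter cells (luciferase flanked by upstream and downstream ATXN2 gene portions) were treated 24 h at 37 °C with compounds at up to 57 uM. SteadyGlo luminescence gave expression; GF-AFC fluorescence gave viability.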
# S2 tox – cell viability loss in ATXN counter-screen; Potency, µM (series often up to 56.7 µM), usual class: cytotoxic; S2 cells (HEK-293 line with an ATXN2-luciferase reporter) viability, CellTiter-Fluor protease fluorescence, 24 h; actives 0.49% (n = 400,000); also: nearly all actives have a fitted effect of over 40% in size
# Active calls of the source: *; i = inactive; ? = inconclusive; nt = no result given; [ ] = remark or other dose. Compounds with a hit are over-represented: about 6.1% of the library has one in this group of screens. Calls follow the shape of the dose curve; as a rule, active = well fitted curve in the direction sought with a large enough effect; inconclusive = small, poorly fitted or top-dose-only effect, or another doubt; inactive = no such curve, though single readings can be large; an effect the other way counts as inactive or inconclusive. Potency is read from the fitted curve at half-maximal effect.
SMILES,HepG2 tox,RORg inh,TGFb inhibitor,VP16 counter,ATXN2 expr inh,S2 tox
CC/C(=C(/c1ccccc1)c1ccc(OCCN(C)C)cc1)c1ccccc1,nt,-40%,nt,?,nt,nt
Cc1cc(C(F)(F)F)c(C#N)c(SCC(=O)Nc2nc3ccccc3s2)n1,-46%,?,183%,4%,23%,i
O=C1CC(SCc2nc3ccccc3[nH]2)C(=O)N1c1cccc(F)c1 (centres undefined),-40%,10µM*,-1%,14µM*,23%,i
COc1ccc(C)cc1NC(=O)NNC(=O)c1cc2ccccc2cc1O,-36%,-19%,?,-5%,-13%,i
COC(=O)c1sccc1N/N=C/c1cccc(OC)c1O,-46%,?,?,16µM*,?,i
COc1ccc(C(=O)O/N=C2\C(=O)N(C)c3ccccc32)cc1,6%,nt,-1%,nt,nt,i
CCOc1cc(-c2noc(N)c2C#N)cc(OCC)c1OCC,-38%,11µM*,-23%,?,-1%,?
C[C@@H](CN1C2=NC[C@H](Cc3ccccc3)N2C[C@H]1Cc1ccc(O)cc1)NC(=O)CCC1CCCCC1,-104%,9%,?,-6%,28µM*,22µM*
N#C/C(=C\c1ccc(N2CCCCC2)o1)C(N)=O,-4%,1%,60%,5%,42%,i
COc1cccc(OC)c1C(=O)Nc1sc2c(c1C(N)=O)CCN(Cc1ccccc1)C2,-20%,14%,9%,-6%,-6%,i
COc1ccc(CNC(=O)c2ccc3c(c2)N(Cc2cccc(Cl)c2)C(=O)c2ccccc2S3)c(OC)c1,-26%,nt,0%,nt,nt,nt
CCOC(=O)c1c(CSC(=N)N)n(C)c2cc(Br)c(OC(C)=O)cc12,35%,-26%,-25%,-9%,?,nt
O=c1c(-c2cccs2)nc2cnc(N3CCNCC3)nc2n1Cc1cccs1,nt,18µM*,nt,8.9µM*,nt,nt
CC(=NNC(=O)c1cc(C)oc1C)c1ccc(Br)s1,0%,nt,9%,nt,7%,i
CCCOc1ccc(CNC(=O)C(NS(=O)(=O)c2cccs2)C(C)C)cc1 (centres undefined),-16%,nt,-5%,nt,8%,?
Cc1cc(C)cc(Nc2cc(C(=O)NCCCN(Cc3ccccc3)C(C)C)c3ccccc3n2)c1,1%,nt,-30%,nt,14µM*,13µM*
COc1ccc2nc(C)cc(SCC(=O)N/N=C/c3cccc4ccccc34)c2c1,-12%,11µM*,-1%,-25%,?,nt
COc1ccc(C(=O)NNC2CC(=O)N(Cc3ccc(Cl)cc3)C2=O)cc1OC (centres undefined),-14%,?,5%,7.1µM*,11%,i
CS(=O)(=O)c1ccc(-c2cn3cc(C(=O)O)ccc3n2)cc1,-3%,7.9µM*,9%,10µM*,-24%[11.3 µM],i
CC(=O)Nc1ccc(SCC(=O)c2c(N)n(Cc3ccccc3)c(=O)n(C)c2=O)cc1,-7%,21%,-7%,4%,12%,i
CC1(C(=O)NC2CCCCC2)Cc2ccccc2C(=O)N1Cc1ccccc1Cl (centres undefined),6%,nt,nt,nt,nt,nt
Cc1cc(C)n(-c2nc3ccccc3c(=O)n2OCC#N)n1,-24%,0.5µM*,?,1µM*,?,?
Cc1cc(C(F)(F)F)c2c(N)c(C(=O)Nc3cc(C)on3)sc2n1,-1%,7.1µM*,25%,4µM*,10%,nt
O=C(CSc1nnc(-c2ccccc2)c(-c2ccccc2)n1)NCCc1ccccc1,-1%,nt,-3%,nt,9%,i
CC(C)N1CCc2c(sc(NC(=O)c3ccc(C(=O)c4ccccc4)cc3)c2C(N)=O)C1,-43%,-13%,?,-20%,?,?
SMILES,HepG2 tox,RORg inh,TGFb inhibitor,VP16 counter,ATXN2 expr inh,S2 tox
Cc1cnc(NC(=O)c2sc3ccccc3c2Cl)s1,-14%,2µM*,1%,5µM*,nt,i
COc1ccc(CN2CCOc3ccc(CN4CCC(O)(c5cccnc5)CC4)cc3C2)c(C)c1C,nt,nt,nt,nt,nt,i
CC1=NN(c2nc(-c3ccc(Cl)cc3)cs2)C(=O)C1,-10%,10µM*,13%,?,0%,i
Cc1cccc(C)c1NC(=O)c1c(-c2ccccc2)noc1C,7%,10µM*,1%,10%,-15%,i
COC(=O)c1ccccc1-c1ccc(/C=N/Nc2nc(N3CCCC3)nc(N3CCCC3)n2)o1,-39%,?,13µM*,?,?,?
O=C(O)c1ccccc1N/N=C\c1ccnc2ccccc12,-16%,5µM*,6%,?,?,i
O=C(/C=C/c1ccc(F)cc1)NC(=S)NC1CCCCC1,-6%,?,-7%,-5%,nt,i
Cc1ccc(NC(=S)NC(C)CCc2ccccc2)cc1C (centres undefined),-8%,4µM*,?,6.3µM*,-24%,i
COc1ccc(C(=O)CCS(=O)(=O)c2ccc(C)cc2)cc1,7.1µM*,5.6µM*,?,10µM*,6%,i
FC(F)(F)c1ccc(/C=N/n2c(C3CCCCC3)n[nH]c2=S)cc1,-75%,-39%,?,10µM*,nt,?
Cc1occc1-c1nnc(SCC(=O)Nc2nc(-c3ccccc3)cs2)o1,-16%,?,?,-21%,-3%,i
Cc1cc(C)nc(N/N=C/c2cccc(Cl)c2)n1,7%,11µM*,-6%,6%,nt,i
O=C(N/N=C\c1ccccc1)c1ccccc1-n1cccc1,-12%,0%,-18%,-9%,-13%,i
O=C(O)/C=C/C(=O)Nc1ccccc1-c1ccccc1NC(=O)/C=C/C(=O)O,-2%,-2%,-2%,?,-19%,i
O=C(NC(=S)Nc1ccc2c(c1)OCO2)c1ccccc1,-1%,4.5µM*,0%,?,68%,i
COc1ccc(S(=O)(=O)N2CCCCCC2)cc1C(=O)N(C)CCOc1ccc(Cl)cc1,-8%,nt,-23%,nt,?,?
CCCCCCc1ccc(C(=O)CCN(C)C)cc1,nt,nt,-29%,-4%,nt,nt
CCCCCCCc1cc2ccccc2c(=O)o1,nt,25%,nt,-11%,nt,nt
Cc1ccccc1NC(=S)NC(C)C(c1ccccc1)N1CCN(C)CC1 (centres undefined),-38%,0%,-1%,2%,17%,i
O=C(N/N=C/c1cc(Cl)cc([N+](=O)[O-])c1O)C1CC1,-13%,0.63µM*,-11%,2µM*,nt,?
